Compounds without any hit were thinned out: in the full panel of roughly 83,000, 20% have a hit.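 Step 1: grow cells in 96-well plates. Step 2: add test compound at a single concentration. Step 3: incubate 48 h. Step 4: record percent growth.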 A number with no mark means an inactive call. The source made the active and inactive calls. How the source made its calls: active means growth percent below 10; inactive means the rest.
What follows are compounds tested on MDA-MB-468 breast (assay: NCI-60 one-dose screen, 48 h (100 = growth as untreated, 0 = no growth, -100 = all killed)). Conditions: 10 µM unless noted.
For CN(C)c1ccc(CNCCO)cc1, the growth was 105%. In the case of Cc1ccc(C(CN(C)C)C(=O)c2ccccc2)cc1 (centres undefined), the growth is reported as 4.73% (active). O=C(Nc1ccccc1Cl)Oc1ccc2ccccc2c1 gave a growth of 104%. With C=CN(C)S(C)(=O)=O the growth was -3.6% (active). COc1cccc(C(=O)Nc2cccc(NC(=O)c3ccccn3)c2)c1 gave a growth of 105%. For CCCCCCNC(=O)Oc1ccc(/C(=C(/C)c2ccc(OC)cc2)c2ccc(OCCN3CCCCCC3)cc2)cc1, the growth was 1.03% (active). In the case of C=C[C@@H]1C[C@@H]2Cc3c(C)cc(C)cc3N1O2, the growth is reported as 97.9%. In the case of COc1cc(Nc2ncccc2C(=O)NCc2cn(Cc3cccc(Oc4ccccc4)c3)nn2)cc(OC)c1, the growth is reported as 18.6%. With O=C(Nc1ccc(F)c(Cl)c1)Nc1ccc(Cl)c(Cl)c1 the growth was 9.54% (active). CCCCNC(=O)Oc1ccc(/C(=C(/C)Cc2ccc(OC)cc2)c2ccc(OCCN3CCCCCC3)cc2)cc1 was tested, and the growth was 69.2%. In the case of CCCCCCCCCCCCCCCC[N+]1(C)CCCC1c1cccnc1 (centres undefined), the growth is reported as -15.8% (active). For COc1ccc(OC)c(/C=C2\COc3ccc(O)c(O)c3C2=O)c1, the growth was 16.6%. With CC(=O)Nc1ccc2c(c1)/C(=C\C=C/c1ccc([N+](C)(C)C)cc1)c1ccccc1-2 the growth was 21.5%. With NC(=O)Nc1ccc2ncnc(Nc3cccc(O)c3)c2c1 the growth was 67.9%. O=C(Nc1cc(Br)ccn1)c1cc2cc(Nc3nc(-c4ccccc4)nc4ccccc34)ccc2oc1=O was tested, and the growth was 123%. COc1ccc(-c2nc(SCC(C)C)nc(Nc3ccc(C(=O)O)cc3)c2C#N)cc1 gave a growth of 91.3%. For COc1ccc(/C=C2\CCCC3=C2NC(N)=NC3c2ccc(OC)cc2)cc1 (centres undefined), the growth was -5.61% (active). Work on O=C(O)c1ccc(NCc2cn(-c3ccc(C(F)(F)F)cc3)nc2-c2ccc(C(=O)O)cc2)cc1 yielded a growth of 123%. For CCCCCCCCCCCCCCCCC1CC(=O)OC1=O (centres undefined), the growth was 119%. With CC[C@H]1CCC/C=C/[C@@H]2C[C@H](O)C[C@H]2[C@H](O)/C=C/C(=O)O1 the growth was -51.5% (active). Compound COc1cccc2nc3n(c12)C(c1c(F)cccc1F)SC3 (centres undefined) has a growth of 89.2%. Cc1ccc(-c2cc3nc(C(Cl)Cl)nc(C)n3n2)cc1 was tested, and the growth was 110%. Work on COc1c(N2CC3CCCNC3C2)c(F)cc2c(=O)c(C(=O)N/N=C/c3ccc4c(c3)OCO4)cn(C3CC3)c12 (centres undefined) yielded a growth of 63.1%. CCOc1cccc(C2CC(=O)Nc3cc4c(cc32)OCO4)c1 (centres undefined) showed a growth of 34.2%. With O=C(CN1C(=O)NC2NC(=O)NC21)N/N=C/c1cccc([N+](=O)[O-])c1 (centres undefined) the growth was 97.6%. Compound C=Cc1nn2c(CCC(=O)c3nc4ccccc4[nH]3)nnc2s1 has a growth of 110%. With COc1cc(/C=C/C(=O)c2cc(-c3ccc(F)cc3)ccc2O)cc(OC)c1OC the growth was 65.6%. CN(C)CCCC(C#N)c1ccccc1 (centres undefined) gave a growth of 108%. For O=C(Cn1nnc2ccccc21)Nc1ccc(-c2nc3ccccc3s2)cc1, the growth was -23.8% (active). With CCOC(=O)CC(S(=O)(=O)c1ccccc1)S(=O)(=O)c1ccccc1 the growth was 23.2%. Compound C=CC(=O)Nc1cccc(-c2nc(SC)nc(NCCc3ccc(OC)c(OC)c3)c2C#N)c1 has a growth of 19.2%. OC(c1cc2cc(Br)ccc2c2cc(Br)ccc12)C1CCCCN1 (centres undefined) was tested, and the growth was -83.1% (active). COc1cc(C(=O)N2CCN(c3cc4c(cc3F)c(=O)c(C(=O)NO)cn4C3CC3)CC2)cc(OC)c1OC showed a growth of 95.8%. In the case of CSc1nc(NCCCNc2ccnc3cc(Cl)ccc23)cc(-c2ccccc2)n1, the growth is reported as 11.3%. With CC1C(=O)NC2=Nc3ccccc3C(=O)NN21 (centres undefined) the growth was 93.7%. COc1cc2c(cc1OC)N(CCO)C1=C(C(=O)OC1)C2c1ccc(Cl)c(Cl)c1 (centres undefined) was tested, and the growth was 112%. CCOC(=O)c1c(C)c2c(n1Cc1ccccc1)CSc1cc(C#N)c(=O)[nH]c1-2 gave a growth of 80.3% [100 µM]. In the case of COc1ccc(-c2nn(-c3ccc(NC(=O)Nc4cc(C(F)(F)F)cc(C(F)(F)F)c4)cc3)cc2-c2ccncc2)cc1Cl, the growth is reported as -11.6% (active). In the case of C#Cc1nc(/C=C/C(=O)NO)cs1, the growth is reported as 51.7%.
